Test results reported in PubChem BioAssay AID1159580 (chemical genetic matrix, 2015).
Values joined by “and” are separate entries in the source; they are usually repeats but may differ in a detail not shown here. Equal entries are not always repeated. In all, about 5,500 compounds went through this assay and about 2,000 (36%) were called active. Roughly 18% stayed inconclusive and do not appear here. Rule as the data show it: active = normalized growth mostly below about 0.91 (no sharp cut-off); inconclusive = no clear call, values can overlap the other calls; inactive = mostly above about 0.92. This is one part of the list.

Test: chemical genetic growth profiling, strain panel (AID 1159580);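 also: tested at 20 µM; growth read once vehicle control cultures reached saturation at 30 °C; 1 = growth at the plate median or of vehicle wells; lower values mean less growth of the strain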
Settings: S. cerevisiae deletion strains, growth OD

Measured: normalized growth

CC(C)CCCC(C)C1CCC2C3CC[C@H]4CCCC[C@]4(C)C3CC[C@]12C (some centres not stated)
inactive: locus YAL013W, strain DEP1, active compounds read low 1.09 | locus YAL021C, strain ccr4, active compounds read low 1 | locus YAL026C, strain drs2, active compounds read low 1.02 | locus YAL030W, strain snc1, active compounds read low 1.02 | locus YBL061C, strain skt5, active compounds read low 1.02 | locus YBR009C, strain hhf1, active compounds read low 1.03 | locus YBR021W, strain FUR4, active compounds read low 1.04 | locus YBR023C, strain chs3, active compounds read low 1.02 | locus YBR171W, strain sec66, active compounds read low 1.02 | locus YBR229C, strain ROT2, active compounds read low 0.963 | locus YBR231C, strain swc5, active compounds read low 1.03 | locus YBR279W, strain paf1, active compounds read low 1.02 | locus YCL011C, strain gbp2, active compounds read low 1.02 | locus YCL016C, strain dcc1, active compounds read low 1.02 | locus YCL029C, strain bik1, active compounds read low 0.985 | locus YCL061C, strain MRC1, active compounds read low 1.02 | locus YCL069W, strain vba3, active compounds read low 1.01 | locus YCR088W, strain abp1, active compounds read low 1.01 | locus YDL005C, strain med2, active compounds read low 1.02 | locus YDL035C, strain GPR1, active compounds read low 0.971 | locus YDL040C, strain nat1, active compounds read low 1.01 | locus YDL074C, strain BRE1, active compounds read low 0.959 | locus YDL101C, strain DUN1, active compounds read low 0.952 | locus YDL134C, strain PPH21, active compounds read low 0.985 | locus YDL185W, strain tfp1, active compounds read low 0.966 | locus YDL192W, strain arf1, active compounds read low 0.983 | locus YDR001C, strain nth1, active compounds read low 1.01 | locus YDR069C, strain doa4, active compounds read low 1.05 | locus YDR101C, strain arx1, active compounds read low 0.99 | locus YDR137W, strain rgp1, active compounds read low 1 | locus YDR150W, strain NUM1, active compounds read low 0.965 | locus YDR159W, strain sac3, active compounds read low 1.04 | locus YDR162C, strain NBP2, active compounds read low 0.964 | locus YDR195W, strain ref2 1.03 | locus YDR297W, strain sur2, active compounds read low 1.02 | locus YDR318W, strain mcm21, active compounds read low 1 | locus YDR334W, strain swr1, active compounds read low 1.01 | locus YDR335W, strain msn5, active compounds read low 1.02 | locus YDR388W, active compounds read low 0.987 | locus YDR392W, strain spt3, active compounds read low 0.98 | locus YDR502C, strain sam2, active compounds read low 0.978 | locus YEL003W, strain gim4, active compounds read low 1.03 | locus YEL037C, strain rad23, active compounds read low 1.01 | locus YEL061C, strain CIN8 (second series), active compounds read low 1.01 | locus YEL061C, strain CIN8, active compounds read low 0.994 | locus YER015W, strain faa2, active compounds read low 1.02 | locus YER016W, strain bim1, active compounds read low 1.02 | locus YER110C, active compounds read low 0.988 | locus YER111C, strain swi4, active compounds read low 1.03 | locus YER155C, strain BEM2 (second series), active compounds read low 1.04 | locus YER155C, strain BEM2, active compounds read low 0.998 | locus YER167W, strain BCK2, active compounds read low 1.01 | locus YFR010W, strain ubp6, active compounds read low 1.02 | locus YGL078C, strain dbp3, active compounds read low 0.994 | locus YGL086W, strain mad1, active compounds read low 1.01 | locus YGL167C, strain pmr1, active compounds read low 1.01 | locus YGL173C, strain kem1, active compounds read low 1.02 | locus YGL227W, strain vid30, active compounds read low 1.03 | locus YGL240W, strain doc1, active compounds read low 1.05 | locus YGL248W, strain PDE1, active compounds read low 0.984 | locus YGL253W, strain hxk2, active compounds read low 1 | locus YGR078C, strain PAC10, active compounds read low 0.967 | locus YGR135W, strain pre9, active compounds read low 0.965 | locus YGR229C, strain SMI1, active compounds read low 0.979 | locus YGR252W, strain gcn5, active compounds read low 1 | locus YHR013C, strain ard1, active compounds read low 1.05 | locus YHR027C, strain rpn1, active compounds read low 1.01 | locus YHR030C, strain SLT2, active compounds read low 0.997 and 0.984 | locus YHR079C, strain IRE1 (second series), active compounds read low 1 | locus YHR079C, strain IRE1, active compounds read low 1 | locus YHR094C, strain hxt1, active compounds read low 0.988 | locus YHR129C, strain ARP1, active compounds read low 0.993 | locus YHR142W, strain chs7, active compounds read low 0.982 | locus YHR200W, strain rpn10, active compounds read low 0.978 | locus YIL066C, strain RNR3, active compounds read low 0.974 | locus YIL073C, strain SPO22, active compounds read low 1.08 | locus YIL125W, strain kgd1, active compounds read low 0.991 | locus YIR030C, strain dcg1, active compounds read low 0.987 | locus YJL092W, strain hpr5, active compounds read low 1.01 | locus YJL095W, strain BCK1 (second series), active compounds read low 1.01 | locus YJL095W, strain BCK1, active compounds read low 0.976 and 0.988 | locus YJL115W, strain asf1, active compounds read low 1.01 | locus YJL129C, strain trk1, active compounds read low 1.01 | locus YJL134W, strain LCB3, active compounds read low 0.991 | locus YJL154C, strain vps35, active compounds read low 1 | locus YJL164C, strain tpk1, active compounds read low 1.02 | locus YJL166W, strain qcr8, active compounds read low 1.02 | locus YJL168C, strain set2, active compounds read low 0.988 | locus YJL187C, strain SWE1 (second series), active compounds read low 0.966 | locus YJL187C, strain SWE1, active compounds read low 1.02 | locus YJR043C, strain POL32, active compounds read low 1.05 | locus YJR066W, strain TOR1, active compounds read low 0.931
